Source: the supplement of paper PMC6555819

Assays:
Assay in all cases: PBM binding z-score (relative to random genomic background probes); higher = stronger binding; sequences stand for … in GC…GCGATTGACAGCGTAGAATGAAGG
[1] = test system: FXR:RXRa (NR concentration 270 nM, RXRa partner concentration 90 nM)
In short: (§1)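 Custom Agilent 4×180K protein-binding microarrays carried double-stranded probes, each with a 34-nt variable region. These regions held direct-repeat seeds, single-nucleotide variants, half-site ablations and random human genomic background sequences. Ligand-free nuclear receptor dimers were incubated on the arrays for 1 h, antibodies against each partner (one per run) detected binding, and scanned fluorescence was regression-normalized. Binding z-scores take the random background probes as reference.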

[2] = test system: LXRa:RXRa (NR concentration 270 nM, RXRa partner concentration 90 nM)
In short: as §1

[3] = test system: LXRa homodimer (NR concentration 270 nM)
In short: as §1

[4] = test system: LXRb:RXRa (NR concentration 270 nM, RXRa partner concentration 90 nM)
In short: as §1

[5] = test system: LXRb homodimer (NR concentration 270 nM)
In short: as §1

[6] = test system: PPARa:RXRa (NR concentration 270 nM, RXRa partner concentration 90 nM)
In short: as §1

[7] = test system: PPARg:RXRa (NR concentration 180 nM, RXRa partner concentration 90 nM)
In short: as §1

[8] = test system: PPARg:RXRa 270nM:90nM, anti-RXR (NR concentration 270 nM, RXRa partner concentration 90 nM)
In short: as §1

[9] = test system: PPARg:RXRa 30nM:10nM, anti-RXR (NR concentration 30 nM, RXRa partner concentration 10 nM)
In short: as §1

[10] = test system: PPARg:RXRa 90nM:30nM, anti-RXR (NR concentration 90 nM, RXRa partner concentration 30 nM)
In short: as §1

[11] = test system: PPARg:RXRa DBDmut IVT, anti-RXR (DBD mutation: RXRa K156A/R161A, NR concentration 270 nM, RXRa partner concentration 90 nM)
In short: as §1

[12] = test system: PPARg:RXRa IVT, anti-PPARg (NR concentration 270 nM, RXRa partner concentration 90 nM)
In short: as §1

[13] = test system: PPARg DBDmut IVT, anti-PPARg (DBD mutation: PPARg1 K132A/R137A, NR concentration 270 nM)
In short: as §1

[14] = test system: PPARg homodimer (NR concentration 180 nM)
In short: as §1

[15] = test system: PXR:RXRa (NR concentration 270 nM, RXRa partner concentration 90 nM)
In short: as §1

[16] = test system: PXR homodimer (NR concentration 270 nM)
In short: as §1

[17] = test system: RARa:RXR (NR concentration 270 nM, RXRa partner concentration 90 nM)
In short: as §1

[18] = test system: RARa homodimer (NR concentration 270 nM)
In short: as §1

[19] = test system: RARb:RXRa (NR concentration 270 nM, RXRa partner concentration 90 nM)
In short: as §1

[20] = test system: PPARg DBDmut:RXRa IVT, anti-PPARg (DBD mutation: PPARg1 K132A/R137A, NR concentration 270 nM, RXRa partner concentration 90 nM)
In short: as §1

| Sequence | PBM binding z-score [1] | PBM binding z-score [2] | PBM binding z-score [3] | PBM binding z-score [4] | PBM binding z-score [5] | PBM binding z-score [6] | PBM binding z-score [7] | PBM binding z-score [8] | PBM binding z-score [9] | PBM binding z-score [10] | PBM binding z-score [11] | PBM binding z-score [12] | PBM binding z-score [13] | PBM binding z-score [14] | PBM binding z-score [15] | PBM binding z-score [16] | PBM binding z-score [17] | PBM binding z-score [18] | PBM binding z-score [19] | PBM binding z-score [20] |
| --- | --- | --- | --- | --- | --- | --- | --- | --- | --- | --- | --- | --- | --- | --- | --- | --- | --- | --- | --- | --- |
| CGAAGTAGGTCACCAGGACAGTGAAGAGGTTGGA | 3.65 | 2.69 | 0.0752 | 2.07 | -0.257 | 5.34 | 8.79 | 7.35 | 4.81 | 7.02 | 8.22 | 8.92 | 0.944 | 1.76 | 1.71 | 0.236 | 2.78 | 0.426 | 3.99 |  |
| ATATGTAGTTTAGGGTCATTCAGAAAGTAGGGAA | 5.21 | 4.46 | 1.76 | 4.87 | 2.03 | 5.14 | 3.26 | 3.61 | 1.72 | 2.87 | 1.43 | 2.8 | 1.5 | 2.89 | 4.68 | 1.83 | 5.48 | 1.75 | 3.42 |  |
| CAAACTAGGTCAAAGGTCAAGGTCGAGCCAACCA | 8.28 | 7.09 | 5.12 | 6.8 | 2.23 | 7.68 |  | 11.5 | 15.3 | 14.1 | 9.03 | 9.29 | 5.8 | 7.67 | 7.26 | 1.52 | 8.89 | 3.88 | 5.76 | 6.79 |
| CTAACTAGGTCACAGAGGTCAAAGTCCGTGCGTA | 7.38 | 6.55 | 7.37 | 6.19 | 2.21 | 6.62 |  | 8.54 | 7.16 | 9.04 | 8.94 | 9.17 | 5.22 | 4.09 | 6.74 | 12.1 | 7.31 | 3.9 | 5.32 | 7.21 |
| CCAGACAGGTGAAAGGTAACTCCGTCTGGTACGC | 0.568 | 0.648 | -0.506 | 0.857 | -0.698 | 3.32 |  | 5.65 | 3.94 | 5.52 | 1.67 | 2.94 | -0.311 | 1.15 | 0.836 | -0.734 | 1.5 | 0.043 | 1.23 | -0.44 |
| ATCGAAAGGTCGAAGGTGAGTACACCCACCCGAA | 4.49 | 3.49 | 0.413 | 2.92 | 0.705 | 4.68 |  | 4.86 | 2.04 | 3.87 | 0.019 | 2.74 | 0.329 | 1.98 | 3.49 | 0.469 | 4.08 | 1.18 | 3.9 | 1.5 |
| GATACAGGGTCAAGGCCAGAATACGCGTATTGAT | 6.98 | 4.25 | 0.231 | 4.25 | 0.223 | 5.84 |  | 5.74 | 2.61 | 4.58 | 2.36 | 4.04 | 0.396 | 2.82 | 3.9 | 0.4 | 4.79 | 0.95 | 4.6 | 0.884 |
| CAAAGTAGGTCACCGGAAGGTCAAAGTCCGCATG | 6.09 | 6.41 | 5.29 | 5.63 | 1.43 | 6.43 |  | 8.21 | 6.7 | 8.45 | 8.84 | 9.1 | 2.62 | 6.69 | 6.22 | 1.73 | 7.55 | 2.1 | 5.39 | 4.14 |
| GCTTACGGGTCAAAGGTTATGGCATGAATAGAAT | 6.72 | 5.85 | 0.622 | 5.65 | 0.792 | 6.79 |  | 9.38 | 9.74 | 10.5 | 5.17 | 5.79 | 1.1 | 3.11 | 6.13 | 0.477 | 8.41 | 1.41 | 4.56 | 1.49 |
| CGTCCAACGTCAAGGTCAGTGAAAGAGACTCGAA | 1.22 | 1.12 | -0.198 | 1.28 | -0.439 | 2.04 |  | 0.216 | -0.429 | -0.211 | -0.074 | -0.0705 | -0.354 | 1.13 | 1.59 | 0.288 | 1.99 | 0.37 | 3.35 | -0.79 |
| CCTCCAAGGTCATAGGAGGTCAGTGAAGACAGAT | 7.3 | 7.45 | 4.84 | 6.24 | 0.899 | 5.85 |  | 5.88 | 2.47 | 4.29 | 2.72 | 4.01 | 0.448 | 4.5 | 6.72 | 4.74 | 5.96 | 2.34 | 5.09 | 1.58 |
| ACTAGCAGGCCAAAGGTCACTCAAGATTAGTCCG | 4.72 | 4.93 | 2.36 | 4.8 | 0.456 | 6.05 |  | 8.65 | 8.65 | 9.39 | 2.74 | 5.44 | 0.109 | 1.96 | 5.11 | 0.886 | 5.72 | 0.747 | 4.81 | -0.0674 |
| TCTTGTAGATCAAAGGTCAAGAAAGCCGAAGCCT | 4.71 | 5.21 | 2.41 | 5.03 | 1.25 | 6.32 |  | 9.37 | 8.45 | 10.1 | 2.63 | 4.93 | 0.612 | 2.55 | 4.83 | 0.853 | 6.09 | 0.488 | 4.74 | -0.0392 |
| CAAAGTAGGTCAAGGTCAAAGTCGGTTTGTGCCA | 6.64 | 5.74 | 4.44 | 4.67 | 1.7 | 6.22 |  | 8.02 | 7.19 | 8.49 | 8.64 | 9.04 | 3.56 | 4.77 | 5.48 | 2.55 | 5.94 | 2.15 | 5.07 | 5.79 |
| CTAACTAGGTCAAGGTCAAAGTCGGTTTGTGCCA | 6.55 | 5.3 | 4.54 | 4.54 | 1.41 | 6.04 |  | 7.82 | 7.09 | 8.36 | 8.82 | 8.88 | 2.34 | 2.99 | 5.04 | 1.89 | 4.65 | 0.786 | 5 | 2.1 |
| CAAACTAGGTCAAGAGGTCAAAGGCCGCTTCCCG | 7.41 | 6.17 | 5.69 | 5.21 | 1.49 | 6.45 |  | 8.47 | 7.55 | 9.13 | 8.35 | 8.52 | 3 | 8.5 | 6.37 | 2.72 | 8.18 | 4.57 | 5.58 | 6.15 |
